Potency data for 24 molecules are collected here from PubChem BioAssay AID504465 (National Center for Advancing Translational Sciences (NCATS), 2011).

The whole screen tested about 2,100 compounds, of which about 210 (10%) were called active. Another 53% or so got no clear call; they are omitted. The call rests on the fitted dose curve; in most records, active means well fitted inhibition curve with a large enough effect; inconclusive means small, poorly fitted or top-dose-only effect, or effect the other way; inactive means no such curve, though single readings can be large or run the other way. The list shows a part of the results. A call without a number means that no potency is given here.
Potency means the concentration at half of the fitted maximal effect.

The assay is described as follows: IN Cell qHTS Assay for Inhibitors of the mTORC1 Signaling Pathway in MEF (Tsc2-/-, p53-/-) Cells: Sytravon. Further: nearly all actives have a fitted effect of over 60% in size. The note with it: phospho-rpS6 immunofluorescence, 24 h; series mostly up to 38.3 µM. Put shortly: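 Tsc2-/-, p53-/- MEFs (empty-vector) treated with compound 24 h at 37 degree Celsius, then fixed and stained for phospho-rpS6 Ser235/236 (Alexa-488) plus Hoechst. Reported as % positive cells, thresholds set against 7.5 nM rapamycin and DMSO wells.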
In general terms: Quantitative high-throughput screening tests each substance at several concentrations.
As to `COc1ccc(OC)c(Nc2ncnc3c2cnn3-c2cccc(Cl)c2)c1`, the Potency entry was “inactive”.

With `CCOc1ccc(NC(=O)CSc2c3c(nc4ccccc24)CCCC3)cc1`, the Potency entry is “inactive”.

As to `Cc1ccc2nc3c(cc(C(=O)NC4CCCCC4)c(=N)n3C(C)C)c(=O)n2c1`, the Potency result was “inactive”.

In the case of `CCCCOc1cccc(C(=O)N2CCN(CCc3ccncc3)CC2)c1`, the Potency result is “inactive”. The result for `Cc1ccc(CN2C(=O)c3ccccc3Sc3ccc(C(=O)NCCCN4CCOCC4)cc32)cc1` reads 16.5 µM (active); that for `Cc1ccc(CCNC(=O)c2c3c(nc4ccccc24)C(=O)N(C2CCCCC2)C3)cc1`, “inactive”. Turning to `O=S(=O)(NCC(c1ccco1)S(=O)(=O)c1cccs1)c1ccc(Cl)cc1` (centres undefined), the Potency result was “inactive”.

In the case of `O=C1CC(c2ccccc2)Cc2[nH]c(=O)c(-c3nc(-c4cccc(Cl)c4)cs3)cc21` (centres undefined), the Potency result was “inactive”. The result for `CCS(=O)(=O)c1ncc(Cl)c(C(=O)Nc2c(C(=O)Nc3cccc(C)c3)oc3ccccc23)n1` reads “inactive”; that for `CC1C(=O)Nc2ccc(S(=O)(=O)Nc3ccccc3Br)cc2NC1=O` (centres undefined), “inactive”. The result for `COc1ccccc1Oc1nc2c(C)cccn2c(=O)c1/C=C(\C#N)c1nc2ccccc2[nH]1` reads “inactive”. Consider `Cc1ccccc1Nc1c(-c2c[nH]c3ccccc23)nc2cccc(C)n12`, for which the Potency entry was “inactive”.

For the molecule `CCOC(=O)c1c(NC(=O)c2ccc(S(=O)(=O)N3CCC(C)CC3)cc2)sc2c1CCN(C)C2`, the Potency entry is “inactive”. The entry for `CCOC(=O)C(Cc1c[nH]c2ccccc12)NC(=O)COc1ccc(Cl)cc1` (centres undefined) is “inactive”; for `O=C(NCCc1ccc(F)cc1)C(=O)NCC(c1cccs1)S(=O)(=O)c1ccc(Cl)cc1` (centres undefined) it is “inactive”; for `O=C(CSc1nccn1-c1ccc(Cl)cc1)Nc1ccc(Cl)c(Cl)c1` it is “inactive”. The result for `CCC(C)NC(=O)CSc1nc2cc3c(cc2c(=O)n1CCCC(=O)NCCc1ccc(OC)c(OC)c1)OCO3` (centres undefined) reads “inactive”; that for `CC(=O)c1ccc(N2CCN(c3ncnc4c3c(-c3ccccc3)cn4-c3cccc(C)c3)CC2)cc1`, “inactive”; that for `O=C(Nc1ccc(C(F)(F)F)cc1)C1CCCN(S(=O)(=O)c2cccc3cccnc23)C1` (centres undefined), “inactive”. Take `Cc1ccc(NCc2cc3cc4c(cc3n(CC(=O)Nc3ccc(C)cc3)c2=O)OCCO4)cc1`: the Potency was 4.65 µM (active).

As for `Cc1ccc(CN2C(=O)C(O)(CC(=O)c3ccc(C)cc3)c3ccccc32)cc1` (centres undefined), the Potency is 16.5 µM (active). The entry for `Cc1ccc(NC(=O)/C=C\C(=O)N(c2ccc(C(C)C)cc2)C(C(=O)NCc2ccco2)c2ccc(F)cc2)cc1` (centres undefined) is “inactive”.

With `Cc1ccccc1CS(=O)(=O)c1ncc(Cl)c(C(=O)Nc2nnc(C(C)C)s2)n1`, the Potency is 13.1 µM (active). As for `COc1ccc(NC(=O)c2c(C)oc3ccc(O)c(CN4CCCCCC4)c23)cc1`, the Potency entry was “inactive”.
